From PubChem BioAssay (NCI)
Compounds without any hit were thinned out: in the full panel of roughly 79,000, 15% have a hit. Unmarked numbers belong to inactive results. Activity calls are given as the source filed them. Rule as the data show it: active = growth inhibition above about 70%; inactive = the rest.

Experiments:
[1] = NCI Yeast Anticancer Drug Screen. Data for the rad50 strain (AID 155);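 also: 0% = growth of vehicle-only cultures of the same strain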; settings: S. cerevisiae rad50 strain growth inhibition; at 50.0 µM; active compounds read high
Summary of the method: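 Vehicle-treated cultures provide the reference for the growth inhibition reported for compound-exposed, repair-deficient yeast.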

[2] = NCI Yeast Anticancer Drug Screen. Data for the mec2-1 strain (AID 157); settings: S. cerevisiae mec2-1 strain, at 50.0 µM, active compounds read high
Summary of the method: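 mec2-1 yeast strain, carrying an alteration in DNA damage repair or cell cycle control, was exposed to compounds; growth inhibition was measured relative to vehicle-treated controls.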

[3] = NCI Yeast Anticancer Drug Screen. Data for the sgs1 mgt1 strain (AID 161);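 also: 0% = growth of cultures given vehicle only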; settings: S. cerevisiae sgs1 mgt1 strain, at 50.0 µM, active compounds read high
Summary of the method: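 This yeast growth screen uses a strain with defined DNA-repair lesions; compound-treated growth is compared with vehicle-treated growth.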

[4] = NCI Yeast Anticancer Drug Screen. Data for the cln2 rad14 strain (AID 165);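 also: 0% = growth equal to vehicle treated cultures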; settings: S. cerevisiae cln2 rad14 strain, at 50.0 µM, active compounds read high
Summary of the method: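 Yeast carrying cln2 and rad14 alterations (cell cycle control and DNA damage repair) were exposed to compounds. Growth inhibition was measured against vehicle-treated controls.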

[5] = NCI Yeast Anticancer Drug Screen. Data for the bub3 strain (AID 167); settings: S. cerevisiae bub3 mutant strain, at 50.0 µM, active compounds read high
Summary of the method: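 Mutant yeast screening strain plus compound; vehicle-treated cultures serve as the 0% inhibition reference.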

[6] = NCI Yeast Anticancer Drug Screen. Data for the mlh1 rad18 strain (AID 175); settings: S. cerevisiae mlh1 rad18 strain growth inhibition; at 50.0 µM; active compounds read high
Summary of the method: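 Growth inhibition of the yeast strain was measured after compound exposure and expressed relative to vehicle-treated controls. The strain carries defined defects in DNA damage repair.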

Compound	growth inhibition [1] [%]	growth inhibition [2]	growth inhibition [3] [%]	growth inhibition [4] [%]	growth inhibition [5] [%]	growth inhibition [6] [%]
CC(=O)C1CCN(Cc2ccccc2)C1 (stereo unspecified)	3.75	6.9%	7.15	-1.05	-12.7	-21.6
CC1(CO)CCCC2(C)C3=CC(=O)CCC3CCC12 (stereo unspecified)	-6.7	-1.9%	-12.8	-0.35	-8.95	-3.15
CC(C)N1C(=O)NC(=O)C12CCN(Cc1ccccc1)CC2	-1.5	-1.65%	-5.9	-1.7	11.6	-13.7
CCOC(=O)c1ccc(NC(=O)c2cnccn2)cc1	-6.5	0.3%	-17.7	-15.4	-20.4	-2
O=C(NC/C=C/Br)Oc1cccc2ccccc12	-0.05	18.6%	0.9	36.8	2.85	11.3
O=C(CCOP(=O)(NCCCl)NCCCl)c1ccccc1	5.2	-14.8%	0.25	7.25	-11.7	24
CCOc1ccc2nc(SCCl)sc2c1	6.1	-2.7%	7.65	-14.9	-35.1	2.8
Oc1ccc(C2SCc3nc4ccccc4n32)cc1 (stereo unspecified)	-7.85	-17.9%	-35.9	-7.3	-45.1	-25.1
Nc1ncnc(N2CCOCC2)n1	-28.8	-41.3%	-8.15	0.95	-14.9	-8.3
c1ccc2c(c1)N=C(c1cccc3ccccc13)CC(c1cccc3ccccc13)S2 (stereo unspecified)	-28	-20.9%	-46.5	-3.25	-18.9	-37
Nc1ncnc2c1ncn2C1OC(COP(=O)(O)OP(=O)(O)OCC2OC([n+]3cccc(C=O)c3)C(O)C2O)C(O)C1O (stereo unspecified)	10.6	4.4%	6.85	-4.1	0.6	12.3
O=C1C(Cl)=C(SCc2ccccc2)C(=O)c2ccccc21	17.8	72.7% (active)	48.2	-11.3	61.9	42.9
O=C(O)COc1ccc([N+](=O)[O-])cc1/C=C1/SC(=S)N(c2ccccc2)C1=O	14.7	10.3%	18.9	2.5	-1.6	11.2
CCOC(=O)CC1NC(=O)CNC1=O (stereo unspecified)	-9.2	2.1%	5.3	-5	-1.65	-13.2
O=[N+]([O-])c1ccc(N/N=C\C2CC=C3c4ccccc4CCC3C2/C=N\Nc2ccc([N+](=O)[O-])cc2[N+](=O)[O-])c([N+](=O)[O-])c1 (stereo unspecified)	0.75	3.1%	-15.1	-9.7	-3.3	-5.85
O=C(CCCCCC(=O)CC(=O)CCc1ccccc1)CC(=O)CCc1ccccc1	53.3	36.4%	53.5	15.4	19.1	56.6
CCC(C(C)O)[N+](=O)[O-] (stereo unspecified)	32.8	-1.1%	10	4.15	7.25	7.75
CCOP(=O)(OCC)/C(C#N)=C\c1ccc(OC(C)=O)cc1	-6.15	-30.1%	-9	23.5	-25.6	-31.9
CC(=O)Oc1cc(O)oc(=O)c1	33	-14.8%	21.1	19.3	11.3	13.1
Cc1cccc(C)c1N=Nc1sc(N)nc1C	20.4	10.6%	6.65	-29.9	-9.65	22.9
CC1=CC(=O)[C@@H](O)[C@]2(C)[C@H]3[C@@]4(O)OC[C@]35[C@H]([C@@H](CO)[C@H]4O)[C@@H](OC3OC(CO)C(O)C(O)C3O)C(=O)O[C@@H]5C[C@@H]12 (stereo partly specified)	-9.55	-14.5%	-19.2	2.65	-25.1	-25.9

Compound	growth inhibition [1] [%]	growth inhibition [2]	growth inhibition [3] [%]	growth inhibition [4] [%]	growth inhibition [5] [%]	growth inhibition [6] [%]
COc1ccc(OC)c(NC(=O)Oc2cc(C)c(Cl)c(C)c2)c1	5.85	-1.85%	7.1	8.25	9.1	6.35
COc1c2occc2c(N)c2ccc(=O)oc12	-5.95	-4.4%	-8.2	-14.5	-1.55	-9.95
Cc1cc(C(O)CNCCn2cnc3c2c(=O)n(C)c(=O)n3C)ccc1O (stereo unspecified)	38.8	-1.95%	19.4	25.1	-4.95	12.3
O=C(O)/C(=C/c1ccccc1[N+](=O)[O-])c1cccs1	27.9	2.25%	22.6	21.1	-11.3	8.9
O=C(O)C(c1cccs1)C1(O)CCCCC1 (stereo unspecified)	-0.75	-7.2%	-2.25	-1.65	-2.5	-5.3
CC(C)CC1CC(=O)NC1C(=O)O (stereo unspecified)	-14.2	0.35%	-13.2	-26.1	-0.85	-28.9
CCCCCCCCCCCCCCCc1cc(O)ccc1N=O	-3.8	-16.5%	-8.3	-3.45	-1.05	-11.7
N#CC1=C2CCCC(C#N)=C2CCC1	0.95	-1%	-4.55	-40.1	-21.3	-13.8
O=S(=O)(c1ccccc1)C1CCCC1	-12.2	8.9%	-1.85	-11.8	-6.7	-2.9
CCOC(=O)c1ccc(NC(=O)SCCC(=O)O)cc1	20.9	-19.9%	-7.1	15.8	-10.2	13.8
Cc1nc2ccc(I)cc2c(=O)n1-c1ccc(N=Cc2ccc(N(C)C)cc2)cc1	4.7	9.1%	14.3	4.95	-2.9	10.9
N#C/C(=C/c1ccc[nH]1)C(=O)O	-11.6	-10.2%	-6.9	-1	-5.05	-25.9
O=C1/C=C2/C=CC=CN2C(=O)/C=C2/C=CC=CN12	-1.6	-15.3%	-15	1.65	0.95	-11.9
Cc1nc2ccccc2nc1CCO	-12.7	-0.15%	-3.85	-24.2	-24.8	-8.8
CN(C/C=C/CN(C)C(=S)Nc1ccccc1)C(=S)Nc1ccccc1	-19.1	13.1%	-20.5	-2.65	2.85	5.65
CCOC(=O)NC(=O)c1cn(C2OC(CO)C(O)C2O)c(=O)[nH]c1=O (stereo unspecified)	10.3	-18.6%	-16.6	-5.9	28.6	44.5
C=CCOc1cc2c(cc1C(C)c1ccc(OC)c(OC)c1)OCO2 (stereo unspecified)	32.9	-3.2%	17.3	18.4	6.25	49.2
CC(=O)NC(CCCCN(Cc1ccccc1)C(=O)N(C)N=O)C(=O)NCc1ccccc1 (stereo unspecified)	0.3	-6.7%	24.4	-0.15	-22.9	-6.4
CCNC(=S)OC1CCC2(C)C(=CCC3C2CCC2(C)C(C(C)CCC(CC)C(C)C)CCC32)C1 (stereo unspecified)	-1.7	6.6%	-11.6	-24.4	-1.55	-23.8
N#CC(/C(=N/NC(N)=S)C(=O)Nc1cccc(Cl)c1)c1ccccc1 (stereo unspecified)	-23.9	13.8%	10.4	18.3	12.9	31.2
